Hits are enriched below; roughly 12% of the tested compounds scored in any of these assays.
Pf growth 96h – Primary qHTS for delayed death inhibitors of the malarial parasite plastid, 96 hour incubation | P. falciparum luciferase reporter growth, 96 h | 320,000 tested, 6.9% active | Potency, µM (doses to about 28.7 µM), most hits filed as inhibitors
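P. falciparum expressing integrated firefly luciferase grown in erythrocytes (2% hematocrit, 0.05% parasitemia final) with compounds for 96 hours at 37 C, 5% CO2. Growth inhibition read as loss of luminescence after adding luciferase detection reagent.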
AmpC inh no detg – qHTS Inhibitors of AmpC Beta-Lactamase (assay without detergent). AID 485341, 2010. Potency, µM (doses to about 57.1 µM), usual class: inhibitors. 330,000 tested, 0.52% active. P00811. AmpC nitrocefin hydrolysis, absorbance 480 nm, 0.0001% Triton; also: nearly all actives have a fitted effect of over 20% in size
Target sequence (P00811 whole entry, looked up): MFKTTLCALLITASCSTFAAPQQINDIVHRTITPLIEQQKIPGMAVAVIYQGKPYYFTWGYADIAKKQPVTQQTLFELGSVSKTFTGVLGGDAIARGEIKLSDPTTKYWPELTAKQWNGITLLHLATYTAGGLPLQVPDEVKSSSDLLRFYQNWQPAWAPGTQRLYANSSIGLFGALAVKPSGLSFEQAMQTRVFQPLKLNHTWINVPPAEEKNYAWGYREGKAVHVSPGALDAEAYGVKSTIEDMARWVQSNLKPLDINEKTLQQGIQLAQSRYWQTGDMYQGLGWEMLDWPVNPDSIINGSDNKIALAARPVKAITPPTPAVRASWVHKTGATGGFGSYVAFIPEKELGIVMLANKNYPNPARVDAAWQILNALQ
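20 mM phosphate pH 7.0 + 0.01% (detergent screen) or 0.0001% Triton X-100; 5.3 nM AmpC reagent; cpd preinc 15 min RT; nitrocefin (800 uM stock) to start; A480 q20 s × 4 min; Activity was normalised to no-enzyme and no-compound control wells.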
AmpC detergent – qHTS Inhibitors of AmpC Beta-Lactamase (assay with detergent) | P00811 | AmpC hydrolysis of nitrocefin, absorbance 480 nm, 0.01% Triton | Potency, µM (top dose mostly 114 µM), actives largely listed as inhibitors | 370,000 tested, 0.041% active | AID 485294, 2010; also: nearly all actives have a fitted effect of over 25% in size
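AmpC (5.3 nM in the dispensed reagent) in 20 mM phosphate pH 7.0 with 0.01% (detergent screen) or 0.0001% Triton X-100 was preincubated with compounds for 15 min at room temperature. Nitrocefin was then added from an 800 uM solution, and hydrolysis was followed at 480 nm.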
SARS PLP yeast – qHTS of Yeast-based Assay for SARS-CoV PLP | S. cerevisiae expressing SARS-CoV PLpro, growth rescue | 330,000 tested, 0.19% active | Potency, µM (series often up to 32.9 µM), most hits filed as activators; calls by dose curve; also: nearly all actives have a fitted effect of over 55% in size
Pf growth 48h – Primary qHTS for delayed death inhibitors of the malarial parasite plastid, 48 hour incubation. P. falciparum luciferase growth in erythrocytes, 48 h. Potency, µM (doses to about 28.7 µM), most hits filed as inhibitors. 310,000 tested, 5.9% active
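A one-generation exposure of luciferase-tagged malaria parasites in RPMI 1640/Albumax erythrocyte culture, 37 C and 5% CO2. Inhibition is inferred from decreased luminescence after adding detection reagent.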
Sm TGR inh – qHTS Assay for the Inhibitors of Schistosoma Mansoni Peroxiredoxins; Schistosoma mansoni thioredoxin glutathione reductase (TGR), Q962Y6; purified TGR, DTNB reduction, TNB absorbance 405 nm; 360,000 tested, 3% active; Potency, µM (series often up to 114 µM), actives largely listed as inhibitors; also: nearly all actives have a fitted effect of over 60% in size
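Kinetic colorimetric format: TGR-catalysed, NADPH-driven DTNB reduction monitored via TNB absorbance. Enzyme dispensed at 20 nM; compound exposure 15 min at room temperature before reaction start.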
Hits are given with their value; i = inactive; ? = inconclusive; nt = not tested or not shown; [ ] = remark or other dose. Unless noted, calls follow the shape of the dose curve; as a rule, active = well fitted curve in the direction sought with a large enough effect; inconclusive = small, poorly fitted or top-dose-only effect, or another doubt; inactive = no such curve, though single readings can be large; an effect the other way counts as inactive or inconclusive.

SMILES | Pf growth 96h | AmpC inh no detg | AmpC detergent | SARS PLP yeast | Pf growth 48h | Sm TGR inh
Fc1ccc(-n2cc(CNCCc3ccccn3)c(-c3ccccc3Cl)n2)cc1 | i | i | i | i | 8.3µM | i
CCc1nc2c(sc3nc4c(cc32)COC(C)(C)C4)c(=O)n1Cc1ccco1 | nt | i | i | i | ? | ?
Cc1cc(Nc2ccc(Cl)cc2)n2ncnc2n1 | i | i | i | i | ? | i
CCOC(=O)c1c(NC(=O)C2CCCCC2)sc2c1CCN(C(C)C)C2 | 13µM | i | i | i | i | i
CCCCc1ccc(N=N/C(C(=O)Nc2cc(OC)c(NC(C)=O)cc2OC)=C(/C)O)cc1 | 4.7µM | i | i | i | ? | i
COc1ccccc1C(=O)NNC(=O)C1CC=CCC1 (configuration not stated) | ? | i | i | i | i | i
COC(=O)CSc1nnc(CCc2ccccc2)n1C | ? | i | i | i | i | i
Cc1cc(SCC(=O)N/N=C/c2ccc(O)c(O)c2O)c(C)cc1Br | nt | 18µM | i | ? | 13µM | 35µM
Cc1cc(NC(=O)CSc2nnnn2Cc2ccccc2)no1 | nt | i | i | i | i | i
N#CC(C#N)=C(N)CSc1cccc[n+]1[O-] | 12µM | i | i | i | 5.2µM | i
O=C(NC1CCCCC1)C(c1ccccc1)N1CCOCC1 (configuration not stated) | i | i | i | i | i | i
Cc1ccc(-c2cc(C(=O)Nc3ccc(S(=O)(=O)N4CC(C)OC(C)C4)cc3)[nH]n2)c(O)c1 (configuration not stated) | 0.66µM | i | i | i | 0.26µM | i
CCOC(=O)c1sc2nc(CSc3ccccc3)nc(N3CCC(C(N)=O)CC3)c2c1C | 4.1µM | i | i | i | 3.3µM | i
O=C(CSc1nc2cc(Cl)c(Cl)cc2[nH]1)c1ccc2c(c1)OCO2 | 4.7µM | i | i | i | 4.1µM | i
O=C(COC(=O)/C=C/c1ccco1)NCc1ccco1 | i | i | i | i | i | ?
COc1ccc(N2CCN(CCC(O)c3ccc4ccccc4c3)CC2)cc1 (configuration not stated) | i | i | i | i | 3.3µM | i
O=C(c1ccc(Cl)cc1)[C@@H]1[C@@H]2C(=O)N(c3ccccc3)C(=O)[C@@H]2C2c3ccccc3C=NN21 (some centres not stated) | i | i | i | i | i | i
CCOC(=O)c1cc(NCc2cccs2)ccc1N1CCOCC1 | 1.47µM | i | i | i | i | i
Cc1oc(-c2ccc(Cl)cc2)nc1CS(=O)CC(=O)NCc1ccc(Cl)cc1 (configuration not stated) | nt | nt | i | nt | nt | ?
Cc1occc1C(=O)O/N=C(\N)c1ccccc1 | 12µM | i | i | i | i | i
COc1cc2c(cc1OC)C(c1cc3ccccc3oc1=O)=NC(C)(C)C2 | i | i | ? | i | 8.28µM | i
CCOC(=O)c1cnc2cc(C(F)(F)F)ccc2c1N1CCN(c2cccc(Cl)c2)CC1 | nt | nt | i | nt | nt | i
CC(C)OCCCNC(=O)C(=O)Nc1ccc2nc3n(c(=O)c2c1)CCCCC3 | nt | nt | i | nt | nt | i
N#C/C(=C(/O)CCl)c1nc2c(s1)CCc1ccccc1-2 | ? | i | i | i | i | 7.9µM
Cc1cccc(N=N/C(=C\O)C(=O)c2cccs2)c1 | 12µM | i | i | i | ? | i
SMILES | Pf growth 96h | AmpC inh no detg | AmpC detergent | SARS PLP yeast | Pf growth 48h | Sm TGR inh
CCOc1ccc(CCNC(=O)COC(=O)c2cc(OC)cc(OC)c2)cc1OCC | i | i | i | i | i | i
O=C(N/N=C\c1coc2ccccc2c1=O)c1ccco1 | i | i | i | i | i | 28.2µM
O=C(NCCN1CCN(c2ccccc2)CC1)c1cccn2c(=O)c3ccccc3nc12 | i | i | i | i | i | i
COc1cccc([C@@H]2Oc3ccc(OC)cc3C(=O)[C@H]2OC(=O)NCc2ccc3c(c2)OCO3)c1 | i | i | i | i | ? | i
CCOC(=O)c1c(-c2ccccc2)csc1NC(=O)c1ccc(S(=O)(=O)N2CC(C)OC(C)C2)cc1 (configuration not stated) | 9.3µM | i | ? | i | 10µM | i
Cc1ccc2c(c1)c1c(n2CC(O)Cn2c(C)nc3ccccc32)C(=O)CCC1 (configuration not stated) | i | i | ? | i | 15µM | i
COc1cccc(C2C(C(=O)/C=C/c3ccco3)=C(O)C(=O)N2CCN2CCOCC2)c1 (configuration not stated) | i | i | i | i | i | 4.5µM
Cc1ccc(-n2cc(CNCCn3nc(C)cc3C)c(-c3ccc(F)cc3)n2)cc1 | i | i | i | i | ? | i
CCCOc1ccc(C(=O)OCC(=O)NCCc2ccc(OCC)c(OCC)c2)cc1OC | 13µM | i | i | i | ? | i
COc1cccc(NC(=O)C2CCN(c3nc4ccccc4nc3C(F)(F)F)CC2)c1 | nt | nt | i | nt | nt | i
CN(C)C/C(Cl)=C(\Cl)c1ccccc1 | i | i | ? | i | i | 20µM
COC(=O)c1nc(-c2ccc3c(n2)C(=O)C(N)=C(OC)C3=O)c(N)c(-c2ccc(OC)c(OC)c2O)c1C | ? | i | i | i | 0.093µM | i
CCOc1ccc(NS(=O)(=O)c2ccc(C(=O)N(C)Cc3cccc(OC)c3OC)cc2)cc1 | ? | i | i | i | i | i
Cc1ccccc1NC(=S)N1CCC(NC(=O)c2ccco2)CC1 | 3.29µM | i | i | i | i | i
COc1ccc(NC(=O)Cn2c(=O)n(-c3cccc(C)c3)c(=O)c3c2c2cc(C)ccc2n3C)cc1Cl | nt | nt | i | nt | nt | i
C/C(=N\Nc1cc(C)nc(-c2ccccc2O)n1)c1ccccc1O | ? | i | i | i | ? | i
Cc1cc(C(F)(F)F)n(-c2nc(C(=O)NN)cs2)n1 | 7.4µM | i | i | i | i | i
O=C(CSc1nnc(C2COc3ccccc3O2)o1)N1CCCCC1 (configuration not stated) | ? | i | i | i | nt | i
COc1cc(NC(=O)c2nn(C)c3c2CS(=O)(=O)c2ccccc2-3)cc(OC)c1 | ? | i | i | i | i | i
Cc1ccc(C)c(NC(=O)CSc2nncn3c2cc2sccc23)c1 | nt | nt | i | nt | nt | i
O=C(CN(CC1CCCO1)S(=O)(=O)c1ccc(S(=O)(=O)NCC2CCCO2)cc1)Nc1ccccc1 (configuration not stated) | i | nt | i | nt | i | i
O=c1[nH]c(CCl)nc2cc(-c3ccc(F)cc3)sc12 | ? | i | i | i | ? | 11µM
O=S(=O)(c1ccc(Cl)cc1)N(Cc1ccccn1)Cc1ccccn1 | i | i | i | i | i[0.00184 µM] | i
